The results in this text go back to PubChem BioAssay (NCI).

Some test systems named below: HCT-15 colon; HT29 colon; SNB-75 CNS; U251 CNS; PC-3 prostate; SK-MEL-5 melanoma; UACC-62 melanoma; SK-MEL-28 melanoma; SK-MEL-2 melanoma; EKVX NSCLC; SN12C renal; UO-31 renal; TK-10 renal; ACHN renal; CAKI-1 renal; A498 renal; CCRF-CEM leukemia; SNB-19 CNS; MOLT-4 leukemia.
What all share (assay): NCI-60 one-dose screen, 48 h (100 = growth as untreated, 0 = no growth, -100 = all killed)
Common to all, as to details: 10 µM unless noted

SMILES strings stand for the structures. “And” between values parts separate entries of the source, which are not always exact repeats. Identical values can stand only once. Compounds without any hit were thinned out: in the full panel of roughly 83,000, 20% have a hit.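 Cell lines were cultured in 96-well plates, exposed to a single compound concentration, and assessed for percent growth 48 hours later.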 Unmarked numbers belong to inactive results. The source made the active and inactive calls. Rule for the calls: active = growth percent below 10; inactive = the rest.

On to `Clc1nc(Oc2ccccc2)nc(-c2cn(-c3ccccc3)c3ccccc23)n1`, for which the growth was 38.5% in the test with HCT-15 colon; 40.6% with HT29 colon; 105% with SNB-75 CNS; 47.2% in the test on U251 CNS; 41.3% in the test on PC-3 prostate; 102% in the test with SK-MEL-5 melanoma. The growth in the test with UACC-62 melanoma is 80.7%; in the test on SK-MEL-28 melanoma it was -18.3% (active); in the test on SK-MEL-2 melanoma, -49.5% (active); in the test on EKVX NSCLC, 81.3%; in the test with SN12C renal, 85.9%; in the test with UO-31 renal, 17%. For the same compound, the growth in the test with TK-10 renal was 114%; with ACHN renal, 68.7%; in the test on CAKI-1 renal, 13.4%; in the test on A498 renal, 128%; in the test on CCRF-CEM leukemia it was 27.2%.
In the case of `CC1=NN(c2ccccc2)C(=O)C1C(=O)c1ccccc1` (centres undefined), the growth was 108% in the test with HCT-15 colon; 107% in the test on HT29 colon; 103% in the test on SNB-75 CNS; 95.1% with SNB-19 CNS; 94.4% in the test on U251 CNS; 87.9% in the test with PC-3 prostate. Besides, the growth in the test on SK-MEL-5 melanoma is 99.1%; in the test on UACC-62 melanoma, 99.2%; in the test with SK-MEL-28 melanoma it was 101%; with SK-MEL-2 melanoma it was 96.6%; in the test with EKVX NSCLC it was 95%; in the test with SN12C renal, 108%. Moreover, the growth with UO-31 renal was 90.6%; in the test on TK-10 renal, 107%; in the test with ACHN renal, 99.4%; with CAKI-1 renal, 95.9%; in the test on A498 renal, 92.4%; with CCRF-CEM leukemia it was 88.4%. Besides, in the test on MOLT-4 leukemia, the growth was 95.8%.
As for `Cc1ccc(S(=O)(=O)Nc2ccc3cc([N+](=O)[O-])ccc3c2[N+](=O)[O-])cc1`, the growth with HCT-15 colon is 71% and 94.2%; in the test on HT29 colon, 93.3% and 114%; in the test on SNB-75 CNS, 80% and 106%; with SNB-19 CNS, 85.6% and 96.2%; in the test on U251 CNS, 82.1% and 88.2%; in the test on PC-3 prostate, 71.7% and 73.4%. Further, the growth was 86.1% in the test with SK-MEL-5 melanoma; 44% and 69.1% with UACC-62 melanoma; 89.7% and 115% in the test with SK-MEL-28 melanoma; 99.7% and 87.5% in the test with SK-MEL-2 melanoma; 86% and 75.7% in the test with EKVX NSCLC; 47.1% and 58.1% in the test with UO-31 renal. In addition, the growth was 78.5% and 101% in the test on TK-10 renal; 71.2% and 94.5% in the test with ACHN renal; 57.8% and 69.4% in the test with CAKI-1 renal; 69.1% and 83% with A498 renal; 79.1% and 39.4% in the test on CCRF-CEM leukemia; 82.8% and 63% in the test with MOLT-4 leukemia.
